Growth data for ten compounds are collected here from PubChem BioAssay (NCI).

Molecules are shown by their SMILES. Compounds without any hit were thinned out: in the full panel of roughly 83,000, 20% have a hit.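 In brief: 96-well plates, 48 h treatment, single concentration, percent growth endpoint.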 Values without a mark were called inactive. Activity calls are given as the source filed them. How the source made its calls: active means growth percent below 10; inactive means the rest.

What all share (assay): NCI-60 one-dose screen, 48 h (100 = growth as untreated, 0 = no growth, -100 = all killed)
Holding throughout (details): 10 µM unless noted

Experiment [1] relates to EKVX NSCLC.
Experiment [2] has as its system SN12C renal.
The test system of experiment [3] is UO-31 renal.
Experiment [4] has as its system ACHN renal.
Experiment [5] has as its system CAKI-1 renal.
Experiment [6] has as its system A498 renal.
The subject of experiment [7] is CCRF-CEM leukemia.
Experiment [8] relates to MOLT-4 leukemia.
The test system of experiment [9] is SR leukemia.
For experiment [10], the system named is RPMI-8226 leukemia.
For experiment [11], the system named is OVCAR-5 ovarian.
Experiment [12] concerns OVCAR-4 ovarian.
The subject of experiment [13] is SK-OV-3 ovarian.
Experiment [14] relates to OVCAR-3 ovarian.
For experiment [15], the system named is NCI/ADR-RES ovarian.
In experiment [16] the test system is SK-MEL-2 melanoma.
The test system of experiment [17] is TK-10 renal.
The test system of experiment [18] is OVCAR-8 ovarian.
Experiment [19] has as its system HS 578T breast.
For experiment [20], the system named is IGROV1 ovarian.

Regarding `CCN(CC)CCCCCCCCNc1c2ccc(Cl)cc2nc2ccc(OC)cc12`, the growth in experiment [1] is -12.2% (active); in [2], -19.7% (active); in [3], -56.2% (active); in experiment [4] it was -58% (active); in experiment [5], -1.58% (active); in experiment [6], -92.5% (active). Besides, the growth in experiment [7] is -26.5% (active); in [8], -45.8% (active); in experiment [9], -63.6% (active); in experiment [10], -43.8% (active); in [11] it was -24% (active); in experiment [12], -49.8% (active). Also, the growth in experiment [13] was -29.1% (active); in [14] it was -38.3% (active); in experiment [15] it was -29.8% (active).
Turning to `Cc1cccc2nc3ccccc3c(Nc3ccc(NS(C)(=O)=O)cc3)c12`, the growth in experiment [16] is 112%; in [2], 38.9%; in [3], 21.6%; in experiment [17] it was 78.6%; in experiment [4] it was -27.1% (active); in [5] it was 23.4%. Further, the growth in [8] is -0.487% (active); in experiment [9] it was -3.06% (active); in experiment [10], 52.3%; in experiment [18], 39.8%; in [11], 62.1%; in [12], 77.5%. For the same compound, the growth was 41% in experiment [13], 74.3% in experiment [14], 87.8% in experiment [19] and 80.8% in experiment [15].
On to `N=C(N)c1ccc(-c2ccc(-c3cccs3)s2)cc1F`, for which the growth was -80.2% (active) in experiment [16]; -65.3% (active) in [2]; -89.7% (active) in experiment [3]; -84.5% (active) in experiment [4]; -72.6% (active) in experiment [5]; -92.7% (active) in experiment [6]. Besides, the growth in experiment [8] is -55.5% (active); in experiment [9], -23.8% (active); in experiment [10], -48.1% (active); in [18] it was -44.4% (active); in [12] it was -59.1% (active); in [13], -100% (active). Also, the growth is -70.6% (active) in experiment [20], -77.2% (active) in experiment [14], -28.1% (active) in experiment [19] and -57.4% (active) in experiment [15].
Consider `FC(F)(F)c1cc(-c2nnc3n2N=C(Cl)CS3)cc(C(F)(F)F)c1`, for which the growth in experiment [16] is 123%; in experiment [2], 82.1%; in experiment [3], 97.9%; in experiment [17] it was 118%; in experiment [4], 110%; in experiment [6], 108%. In addition, the growth in experiment [7] is 20.5%; in [8], -17.6% (active); in experiment [10], 95.6%; in [11], 114%; in experiment [12] it was 123%; in [13], 99.9%. Besides, the growth in experiment [20] is 114%; in experiment [19], 105%; in experiment [15], 99.1%.
With `O=C(CC(=O)c1ccccc1F)Nc1ccc([N+](=O)[O-])cc1`, the growth was 84% in [16]; 85.3% in experiment [2]; 89.3% in experiment [3]; 91.7% in [17]; 100% in experiment [4]; 106% in experiment [5]. Besides, the growth in [6] is 109%; in [8], 93.3%; in [9], 77.7%; in experiment [10], 68.4%; in experiment [18], 97.4%; in experiment [11], 104%. Besides, the growth is 92.8% in experiment [12]; 108% in [13]; 97.9% in [20]; 109% in [14]; 110% in experiment [19]; 103% in experiment [15].
`ClCCn1cnc2c(SCc3ccccc3Cl)ncnc21`: the growth in experiment [1] was 66.8%; in experiment [2], 44.8%; in experiment [17] it was 34.4%; in experiment [4], 38.4%; in experiment [5], 47.6%; in experiment [6], 39%. Further, the growth is 24.2% in experiment [7]; -28% (active) in experiment [8]; -21.5% (active) in experiment [9]; 7.3% (active) in experiment [10]; 47.5% in experiment [18]; 69.6% in experiment [11]. For the same compound, the growth in experiment [12] was 81.7%; in [13], 46.1%; in [14] it was 35.9%; in [19] it was 53.2%; in [15] it was 54.6%.
As to `Cc1cc(Nc2c3ccccc3nc3ccccc23)ccc1NS(C)(=O)=O`, the growth was 40.7% in experiment [16]; 39.6% in experiment [2]; 22.7% in [3]; 56% in experiment [17]; 9.04% (active) in [4]; 29% in experiment [5]. Also, the growth is 24.2% in experiment [6]; 2.33% (active) in [8]; -6.9% (active) in experiment [9]; 31.2% in [10]; 27.5% in [11]; 48.1% in experiment [12]. Further, the growth is 43.5% in experiment [13]; 25.5% in [20]; 46.6% in experiment [14]; 52.4% in experiment [19]; 57.7% in experiment [15].
Regarding `C[N+](C)(C)CCCCCCCCCC[N+](C)(C)C`, the growth is 96.3% in [1]; 85.9% in experiment [2]; 96.1% in [3]; 112% in experiment [4]; 104% in experiment [5]; 123% in experiment [6]. Also, the growth in experiment [7] was 72.4%; in [8] it was 99.4%; in [10], 96%; in experiment [18], 98.7%; in experiment [11] it was 117%; in experiment [12], 87.2%. The growth in experiment [13] was 106%; in [20] it was 91.5%; in experiment [14] it was 105%; in [15] it was 98.4%.
Take `N/C(=N\O)c1ncc(-c2ccc(C(F)(F)F)cc2)c(NC2CCCCCC2)n1`: the growth is -90.6% [100 µM] (active) in experiment [16]; -91.3% [100 µM] (active) in [2]; -92.1% [100 µM] (active) in experiment [3]; -69.5% [100 µM] (active) in [17]; -64.3% [100 µM] (active) in experiment [4]; -76.4% [100 µM] (active) in experiment [5]. Further, the growth was -90.1% [100 µM] (active) in experiment [6]; -48.8% [100 µM] (active) in experiment [9]; -35.7% [100 µM] (active) in experiment [10]; -76.5% [100 µM] (active) in experiment [11]; -17.8% [100 µM] (active) in experiment [13]; -77.2% [100 µM] (active) in experiment [20]. Further, the results for the growth in [14], in experiment [19] and in [15] were -95% [100 µM] (active), -43.3% [100 µM] (active) and -61.8% [100 µM] (active), respectively.
Consider `N#Cc1ccc(-c2ccc(-c3cccs3)o2)cc1F`, for which the growth in experiment [16] is 70.8%; in experiment [2], 89.1%; in experiment [3], 73.7%; in experiment [17] it was 89.9%; in experiment [4] it was 64%; in experiment [5], 78.1%. The growth in experiment [6] was 95.9%; in experiment [8] it was 66.3%; in experiment [9], 85%; in [10] it was 70.7%; in experiment [18], 64.2%; in [12], 77.5%. In addition, the growth in experiment [13] is 52.1%; in experiment [20], 82.4%; in experiment [14] it was 80.5%; in experiment [19], 51.2%; in experiment [15] it was 72.1%.
